The values that follow come from PubChem BioAssay (NCATS).

Calls of active or inactive are those of the source. The call rests on the fitted dose curve.
Potency means the concentration at half of the fitted maximal effect.

Sequence of Catechol O-methyltransferase (Homo sapiens) (P21964 whole entry, looked up): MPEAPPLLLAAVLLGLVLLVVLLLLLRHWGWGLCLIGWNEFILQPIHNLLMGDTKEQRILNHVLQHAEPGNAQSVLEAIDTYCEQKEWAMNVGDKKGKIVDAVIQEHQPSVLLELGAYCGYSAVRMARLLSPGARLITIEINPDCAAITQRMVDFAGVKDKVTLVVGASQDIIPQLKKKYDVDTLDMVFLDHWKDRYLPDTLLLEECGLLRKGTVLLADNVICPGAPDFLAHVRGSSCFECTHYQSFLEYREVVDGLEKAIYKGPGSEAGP

The first test has as its target Catechol O-methyltransferase (Homo sapiens) (UniProt P21964). Briefly: Confirmatory Screen for Target Class Profiling of Small Molecule Inhibitors of Methyltransferases (AID 1745852). On activity change, negative = inhibition: on the % scale 0 is the no-effect control and ±100 the full control effect. The following applies: MTase-Glo luminescence, SAH detection, recombinant enzyme; measured here: COMT max response; stronger effect = lower value.
In the case of `COc1ccc(CCN(C)CCCOc2nsc(-c3ccccc3)n2)cc1OC`, the activity was -5.88%.

For `CCN(CC)CCCCCCNc1cc(OC)cc2c(C)ccnc12`, the activity is -3.27%.

Take `CCOC(=O)c1cnc2ccc(-c3cncc(NS(=O)(=O)c4ccccc4)c3)cn12`: the activity is -38.9%.

Take `CCOC(=O)N1CCC(CN(Cc2ccc(Cl)cc2)Cc2ccc([N+](=O)[O-])s2)C1` (stereo not drawn): the activity was -21.2%.

For `CC1(C)CCC(C)(C)c2cc(C#Cc3ccc(C(=O)O)cc3)ccc21`, the activity was -0.825%.

For `O=C1Cc2c([nH]c3ccc(Br)cc23)-c2ncccc2N1`, the activity was -8.4%.

With `CC(F)(F)CN1CCOc2c(nn(-c3ccccc3Cl)c2-c2ccc(Cl)cc2)C1=O`, the activity was -4.22%.

Turning to `C=C1C(=O)OC2/C=C(/C)C3=CC(=O)C(C)(CC(OC(=O)/C(C)=C/COC(C)=O)C12)O3` (stereo not drawn), the activity is -88.1%.

On to `CCn1c(-c2nonc2N)nc2c(C#CC(C)(C)O)ncc(OCC3CCCNC3)c21` (stereo not drawn), for which the activity was -1.89%.

`CC(C)(O)c1ccc2c(c1)ncn2-c1cccc(-c2ccccc2C#N)c1`: the activity is -35.9%.

Consider `CC12CCC3C1C(c1c(cc(O)c(C(=O)c4ccccc4)c1O)O2)C3(C)C` (stereo not drawn), for which the activity was -35.5%.

For the compound `N#C/C(=C1\Nc2ccccc2S1)c1ccnc(NCCc2cccnc2)n1`, the activity was -23.6%.

For the compound `COc1ccccc1OCCNCC(O)CCOc1cccc2[nH]c3ccccc3c12` (stereo not drawn), the activity was -5.33%.

For the compound `Cc1cn(CCN2CCN(c3ccccc3-c3cc(C#N)cc(C(=O)NCCCN4CCCC4)c3)CC2)c2ccccc12`, the activity came out at 3.99%.

For `COc1cc2c(cc1OC)CN(C(=O)/C=C/c1c(-c3ccccc3)n(C)c3ncccc13)CC2`, the activity was -6.33%.

On to `N#Cc1cnc2c(Cl)cc(NCc3cn(CCN4CCCCCC4)nn3)cc2c1Nc1ccc(F)c(Cl)c1`, for which the activity is -24.8%.

Turning to `C=C1C(=O)O[C@@H]2/C=C(\CO)CC/C=C(/C=O)C[C@H](O)[C@@H]12`, the activity is -86.9%.

Regarding `C=C1C(=O)OC[C@@H]1C/C=C(\C)CC1CC(C)C(=O)O1` (stereo partly drawn), the activity is -80%.

Turning to `C=C1C(=O)OC2C(OC(=O)C=C(C)C)C(C)=C3C(=O)C=C(C)C3C(O)C12` (stereo not drawn), the activity was -65.9%.

Take `CN1CCN(Cc2ccc(NC(=O)Cc3ccc(Oc4cc(NC(=O)C5CC5)ncn4)cc3)cc2C(F)(F)F)CC1`: the activity is -8.91%.

For the compound `COc1ccc(N(C(=O)Nc2c(C)cccc2C)c2cc(Nc3ccc(N4CCN(C)CC4)cc3)ncn2)c(OC)c1`, the activity was -5.96%.

Take `O=C(NCCCc1ccccc1)c1cccc(-c2cc(O)c3ncccc3c2)c1`: the activity is -82.7%.

For the compound `CC(C)(C)c1ccc(C(=O)Nc2cc(Cl)c(Br)cc2C(=O)O)cc1`, the activity is -14%.

Regarding `CN(C)[C@@H]1CCc2[nH]c3ccc(NC(=O)c4ccc(F)cc4)cc3c2C1`, the activity was 0.841%.

For the compound `O=C1NC(=O)C(c2cnc3ccccn23)=C1c1cn2c3c(cc(F)cc13)CN(C(=O)N1CCCCC1)CC2`, the activity was -28.3%.

On to `C=C1C(=O)OC2CC(C)C(CCC(C)O)=CCC12` (stereo not drawn), for which the activity was -95.7%.

Turning to `CC(=O)OC/C(=C/C(=O)O)CC[C@@H]1C(C=O)=CC[C@@H]2C(C)(C)CCC[C@@]12C`, the activity is -75.1%.

Take `C=C1C(=O)O[C@@H]2C3=C(C)CCC[C@]3(C)CC[C@@]12O`: the activity is -87.7%.

For `Cc1nnc(C[C@@H]2C=C(c3ccc(Cl)cc3)c3ccccc3-n3c(C)nnc32)o1`, the activity was -1.31%.

Regarding `C=C1C(=O)OC2/C=C(\C)CC/C=C(\C=O)C(OC)C(OC(=O)C(C)CC)C12` (stereo not drawn), the activity was -70.5%.

Consider `COc1cccc(-c2cn(-c3ccc(CCN4CCC(O)CC4)cc3)c3ncnc(N)c23)c1`, for which the activity is -79.5%.

With `CCCCNc1ncc(C(=O)NCc2ccc(-n3ccnc3)cc2)c(NC2CCC(O)CC2)n1` (stereo not drawn), the activity was -11.6%.

In the case of `Cc1cc2c(N3CCCC3)nc(N3CCCC3)nc2n1C`, the activity is -23.9%.

`CCCSc1nc(N[C@@H]2C[C@H]2c2ccc(F)c(F)c2)c2nnn([C@@H]3C[C@H](OCCO)[C@@H](O)[C@H]3O)c2n1`: the activity is -40.7%.

As to `CN(C)CC1CCn2c(c(C3=C(c4cn(C)c5ccccc45)C(=O)NC3=O)c3ccccc32)C1` (stereo not drawn), the activity was -13.6%.

With `COc1cc2c(cc1-c1c(C)noc1C)ncc1[nH]c(=O)n(C(C)c3ccccn3)c12` (stereo not drawn), the activity was -17.8%.

With `Cc1sc2c(c1C)C(c1ccc(Cl)cc1)=N[C@H](CC(=O)NCCCCNC(=O)COc1cccc3c1C(=O)N([C@H]1CCC(=O)NC1=O)C3=O)c1nnc(C)n1-2`, the activity was -0.126%.

In the case of `C=C1C(OC2OC(CO)C(O)C(O)C2O)CC2C(C)(C)C(O)CCC2(C)C1CC/C(C)=C\COC(=O)CC(=O)O` (stereo not drawn), the activity was -58.5%.

`C=C1C(=O)OC2C1CCC1(C)C(O)CC=C(C)C21` (stereo not drawn): the activity was -60.3%.

A further test addresses Guanidinoacetate N-methyltransferase (Homo sapiens) (UniProt Q14353). Described as above. The following applies: MTase-Glo luminescence, SAH detection, recombinant enzyme; activity change, negative = inhibition: at 57.3 µM (top of the series) unless noted; series mostly up to 57.3 µM.
Consider `COc1ccc(CCN(C)CCCOc2nsc(-c3ccccc3)n2)cc1OC`, for which the activity change, negative = inhibition is -0.0909%.

On to `CCN(CC)CCCCCCNc1cc(OC)cc2c(C)ccnc12`, for which the activity change, negative = inhibition is -0.864%.

`CCOC(=O)c1cnc2ccc(-c3cncc(NS(=O)(=O)c4ccccc4)c3)cn12`: the Potency is 42.9 µM (active).

In the case of `CCOC(=O)N1CCC(CN(Cc2ccc(Cl)cc2)Cc2ccc([N+](=O)[O-])s2)C1` (stereo not drawn), the activity change, negative = inhibition is 1.91%.

As to `CC1(C)CCC(C)(C)c2cc(C#Cc3ccc(C(=O)O)cc3)ccc21`, the activity change, negative = inhibition was found to be 0%.

For `O=C1Cc2c([nH]c3ccc(Br)cc23)-c2ncccc2N1`, the activity change, negative = inhibition is -5.35%.

Turning to `CC(F)(F)CN1CCOc2c(nn(-c3ccccc3Cl)c2-c2ccc(Cl)cc2)C1=O`, the activity change, negative = inhibition was 0.516%.

`C=C1C(=O)OC2/C=C(/C)C3=CC(=O)C(C)(CC(OC(=O)/C(C)=C/COC(C)=O)C12)O3` (stereo not drawn): the activity change, negative = inhibition turned out to be 0.139% [at 29.8 µM].

With `CCn1c(-c2nonc2N)nc2c(C#CC(C)(C)O)ncc(OCC3CCCNC3)c21` (stereo not drawn), the activity change, negative = inhibition was 0.279%.

Regarding `CC(C)(O)c1ccc2c(c1)ncn2-c1cccc(-c2ccccc2C#N)c1`, the Potency is 27.1 µM (active).

Consider `CC12CCC3C1C(c1c(cc(O)c(C(=O)c4ccccc4)c1O)O2)C3(C)C` (stereo not drawn), for which the Potency is 21.1 µM (active).

Turning to `N#C/C(=C1\Nc2ccccc2S1)c1ccnc(NCCc2cccnc2)n1`, the Potency is 15.2 µM (active).

Consider `COc1ccccc1OCCNCC(O)CCOc1cccc2[nH]c3ccccc3c12` (stereo not drawn), for which the activity change, negative = inhibition stood at 2.56%.

As for `Cc1cn(CCN2CCN(c3ccccc3-c3cc(C#N)cc(C(=O)NCCCN4CCCC4)c3)CC2)c2ccccc12`, the activity change, negative = inhibition was 10.2%.

In the case of `COc1cc2c(cc1OC)CN(C(=O)/C=C/c1c(-c3ccccc3)n(C)c3ncccc13)CC2`, the activity change, negative = inhibition is -4.03%.

Turning to `N#Cc1cnc2c(Cl)cc(NCc3cn(CCN4CCCCCC4)nn3)cc2c1Nc1ccc(F)c(Cl)c1`, the Potency is 15.2 µM (active).

For the compound `C=C1C(=O)O[C@@H]2/C=C(\CO)CC/C=C(/C=O)C[C@H](O)[C@@H]12`, the activity change, negative = inhibition is -3.06%.

As for `C=C1C(=O)OC[C@@H]1C/C=C(\C)CC1CC(C)C(=O)O1` (stereo partly drawn), the activity change, negative = inhibition is -0.246%.

For the compound `C=C1C(=O)OC2C(OC(=O)C=C(C)C)C(C)=C3C(=O)C=C(C)C3C(O)C12` (stereo not drawn), the activity change, negative = inhibition was -0.769%.

As for `CN1CCN(Cc2ccc(NC(=O)Cc3ccc(Oc4cc(NC(=O)C5CC5)ncn4)cc3)cc2C(F)(F)F)CC1`, the activity change, negative = inhibition was 0.726%.

As to `COc1ccc(N(C(=O)Nc2c(C)cccc2C)c2cc(Nc3ccc(N4CCN(C)CC4)cc3)ncn2)c(OC)c1`, the activity change, negative = inhibition was 0%.

Turning to `O=C(NCCCc1ccccc1)c1cccc(-c2cc(O)c3ncccc3c2)c1`, the activity change, negative = inhibition was -1.73%.

`CC(C)(C)c1ccc(C(=O)Nc2cc(Cl)c(Br)cc2C(=O)O)cc1`: the activity change, negative = inhibition is -8.07%.

Regarding `CN(C)[C@@H]1CCc2[nH]c3ccc(NC(=O)c4ccc(F)cc4)cc3c2C1`, the activity change, negative = inhibition was determined as 0%.

`O=C1NC(=O)C(c2cnc3ccccn23)=C1c1cn2c3c(cc(F)cc13)CN(C(=O)N1CCCCC1)CC2`: the activity change, negative = inhibition is -13.3%.

For the compound `C=C1C(=O)OC2CC(C)C(CCC(C)O)=CCC12` (stereo not drawn), the activity change, negative = inhibition was -4.2%.

As for `CC(=O)OC/C(=C/C(=O)O)CC[C@@H]1C(C=O)=CC[C@@H]2C(C)(C)CCC[C@@]12C`, the activity change, negative = inhibition is -3.55%.

In the case of `C=C1C(=O)O[C@@H]2C3=C(C)CCC[C@]3(C)CC[C@@]12O`, the activity change, negative = inhibition is -4.1%.

With `Cc1nnc(C[C@@H]2C=C(c3ccc(Cl)cc3)c3ccccc3-n3c(C)nnc32)o1`, the Potency entry is “inactive”.

Take `C=C1C(=O)OC2/C=C(\C)CC/C=C(\C=O)C(OC)C(OC(=O)C(C)CC)C12` (stereo not drawn): the activity change, negative = inhibition is -5.12%.

Regarding `COc1cccc(-c2cn(-c3ccc(CCN4CCC(O)CC4)cc3)c3ncnc(N)c23)c1`, the Potency was 24.1 µM (active).

As for `CCCCNc1ncc(C(=O)NCc2ccc(-n3ccnc3)cc2)c(NC2CCC(O)CC2)n1` (stereo not drawn), the activity change, negative = inhibition is -6.08%.

For `Cc1cc2c(N3CCCC3)nc(N3CCCC3)nc2n1C`, the Potency was 24.1 µM (active).

In the case of `CCCSc1nc(N[C@@H]2C[C@H]2c2ccc(F)c(F)c2)c2nnn([C@@H]3C[C@H](OCCO)[C@@H](O)[C@H]3O)c2n1`, the Potency is 48.2 µM (active).

As to `CN(C)CC1CCn2c(c(C3=C(c4cn(C)c5ccccc45)C(=O)NC3=O)c3ccccc32)C1` (stereo not drawn), the activity change, negative = inhibition was -2.82%.

Take `COc1cc2c(cc1-c1c(C)noc1C)ncc1[nH]c(=O)n(C(C)c3ccccn3)c12` (stereo not drawn): the activity change, negative = inhibition stood at 3.12%.

For the compound `Cc1sc2c(c1C)C(c1ccc(Cl)cc1)=N[C@H](CC(=O)NCCCCNC(=O)COc1cccc3c1C(=O)N([C@H]1CCC(=O)NC1=O)C3=O)c1nnc(C)n1-2`, the activity change, negative = inhibition was found to be 0%.

As to `C=C1C(OC2OC(CO)C(O)C(O)C2O)CC2C(C)(C)C(O)CCC2(C)C1CC/C(C)=C\COC(=O)CC(=O)O` (stereo not drawn), the activity change, negative = inhibition stood at 0% [at 19.1 µM].

As for `C=C1C(=O)OC2C1CCC1(C)C(O)CC=C(C)C21` (stereo not drawn), the activity change, negative = inhibition was -6.03%.
